Results taken from PubChem BioAssay (NCI).
This is part of a sample that, as a whole, favours compounds with a hit. Of some 83,000 tested, about 20% had one in any assay.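 Compound tested at a single concentration for 48 hours in 96-well plates; a percent growth value below 10 was scored as active.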 Unmarked numbers belong to inactive results. Activity calls are given as the source filed them.

Legend:
Test in all cases: NCI-60 one-dose screen, 48 h (100 = growth as untreated, 0 = no growth, -100 = all killed)
Settings in all cases: 10 µM unless noted
SK-MEL-2 melanoma = test system: SK-MEL-2 melanoma
EKVX NSCLC = test system: EKVX NSCLC
SN12C renal = test system: SN12C renal
UO-31 renal = test system: UO-31 renal
TK-10 renal = test system: TK-10 renal
ACHN renal = test system: ACHN renal
CAKI-1 renal = test system: CAKI-1 renal
A498 renal = test system: A498 renal
CCRF-CEM leukemia = test system: CCRF-CEM leukemia
MOLT-4 leukemia = test system: MOLT-4 leukemia

Compound	growth (SK-MEL-2 melanoma)	growth (EKVX NSCLC)	growth (SN12C renal)	growth (UO-31 renal)	growth (TK-10 renal)	growth (ACHN renal)	growth (CAKI-1 renal)	growth (A498 renal)	growth (CCRF-CEM leukemia)	growth (MOLT-4 leukemia)
O=C(Nc1ncc(Cc2ccccc2)s1)c1cc(-c2ccccc2)nc2ccccc12	105%	98.1%	104%	78.7%	98.1%	99.4%	93.7%	103%	95.4%	–
COc1cc2nc3cc([N+](=O)[O-])ccc3c(NCCCNCCO)c2cc1OC	-44.3% (active)	7.46% (active)	-33.3% (active)	48.9%	-4.55% (active)	2.87% (active)	55.5%	-80.2% (active)	0.0749% (active)	–
O=S(=O)(Nc1ccc(Br)cc1)c1ccc(-c2cnc(C3CC3)o2)cc1	33.6%	53%	33.8%	42.3%	64.1%	30.8%	40.6%	-6.87% (active)	7.7% (active)	–
CC(=O)[C@H]1CC[C@]2(C)[C@@H]1CC[C@@H]1[C@@]3(C)C/C(=C/c4cccnc4)C(=O)C(C)(C)[C@@H]3CC[C@]12C	85.3%	85.1%	75.6%	78.2%	162%	87.3%	72.5%	100%	31.7%	–
Cc1nc2ccccc2c(/C=C/c2ccc(Br)cc2)c1C(=O)/C=C/c1ccccc1	-4.28% (active)	26.1%	10.8%	-74.2% (active)	21.2%	6.36% (active)	4.36% (active)	18%	6.02% (active)	–
COC(=O)c1c(C)nc(C)c2c1C(=O)C(Br)=C(NCCN1CCOCC1)C2=O	99.4%	100%	89.5%	86.5%	108%	97.9%	91.4%	92.4%	97.3%	99.3%
CC1(C)CC[C@]2(CO)CC[C@]3(C)C(=CC[C@@H]4[C@@]5(C)CCNCC(C)(C)[C@@H]5CC[C@]43C)[C@@H]2C1	53.7%	97.5%	80.5%	75.3%	95%	88%	67.3%	84.2%	73.8%	–
O=C(COc1ccc(/C=C2\Oc3ccccc3C2=O)cc1)Nc1nccs1	93.6%	84%	90.3%	-39.8% (active)	134%	107%	68.9%	116%	0% (active)	–
CCOC(=O)c1c(Nc2nc3ccccc3s2)sc2c1CCC(=O)C2	103%	42.8%	36.8%	52.7%	29.1%	29.9%	42.8%	59.1%	16.9%	–
C=CCn1c(SCC(=O)Nc2ccc(C(=O)/C=C/c3cc(OC)c(OC)c(OC)c3)cc2)nnc1-c1cc(-c2ccc(S(N)(=O)=O)cc2)nc2ccccc12	100%	100%	90.3%	77.1%	141%	93.8%	72.2%	97%	29.5%	–
O=C(Nc1ccccc1)Nc1ccccc1CNc1nc(Nc2ccc(OCCN3CCCC3)cc2)ncc1Cl	49.9%	85.8%	57.8%	39.6%	94.8%	18.2%	62.7%	31.5%	20.4%	–
COCCNC(=O)Cc1cc(-c2ccc(Cl)cc2)n(-c2ccccc2)c1C	90.7%	85.4%	87.6%	71.1%	95.3%	92.5%	73.5%	89.9%	88.1%	–
O=C(/C=C\c1ccc(O)c(O)c1)c1ccccc1O	125%	73.3%	71.9%	49.6%	88.7%	78.3%	8.01% (active)	98.9%	14.7%	49.1%
c1ccc(Cn2cc3c(c2)-c2nc(Nc4ccccc4)ncc2CC3)cc1	92.6% [100 µM]	72.1% [100 µM]	87.8% [100 µM]	93% [100 µM]	72.8% [100 µM]	81.8% [100 µM]	59.2% [100 µM]	105% [100 µM]	2.85% [100 µM] (active)	107% [100 µM]
